# The entries come from a sample that favours the strongest signals as a whole.
# Assays:
# Test in all cases: glycan array binding signal (z-score within array); higher = stronger binding
# Details in all cases: glycan notation: IUPAC condensed, linker removed
# [1] = molecular target: Fuc(a1-2)Gal(b1-3)GalNAc(a1-3)[Fuc(a1-2)]Gal(b1-4)Glc
# In short: (§1)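 The binding signal is a Z-score computed within each array. Data were drawn from 3228 arrays in the Consortium for Functional Glycomics database, restricted to those with a known protein sequence. Scores were averaged over arrays of the same protein sequence at different concentrations or buffers, and over linkers, and negative values can be taken as non-binding.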
# [2] = molecular target: Fuc(a1-2)Gal(b1-3)GlcNAc(b1-3)GalNAc
# In short: as §1
# [3] = molecular target: Fuc(a1-2)Gal(b1-4)GlcNAc(b1-2)Man(a1-3)[Fuc(a1-2)Gal(b1-4)GlcNAc(b1-2)Man(a1-6)]Man(b1-4)GlcNAc(b1-4)[Fuc(a1-6)]GlcNAc
# In short: as §1
# [4] = molecular target: Fuc(a1-2)Gal(b1-4)GlcNAc6S
# In short: as §1
# [5] = molecular target: Fuc(a1-2)[Gal(a1-3)]Gal(b1-3)GalNAc(b1-3)Gal(a1-4)Gal(b1-4)Glc
# In short: as §1
# [6] = molecular target: Fuc(a1-2)[Gal(a1-3)]Gal(b1-3)GlcNAc(b1-6)GalNAc
# In short: as §1
# [7] = molecular target: Fuc(a1-2)[Gal(a1-3)]Gal(b1-4)GlcNAc(b1-2)Man(a1-3)[Fuc(a1-2)[Gal(a1-3)]Gal(b1-4)GlcNAc(b1-2)Man(a1-6)]Man(b1-4)GlcNAc(b1-4)GlcNAc
# In short: as §1
# [8] = molecular target: Fuc(a1-2)[Gal(a1-3)]Gal(b1-4)GlcNAc(b1-6)GalNAc
# In short: as §1
# [9] = molecular target: Fuc(a1-2)[GalNAc(a1-3)]Gal(b1-3)GlcNAc
# In short: as §1
# [10] = molecular target: Fuc(a1-2)[GalNAc(a1-3)]Gal(b1-4)GlcNAc(b1-2)Man(a1-3)[Fuc(a1-2)[GalNAc(a1-3)]Gal(b1-4)GlcNAc(b1-2)Man(a1-6)]Man(b1-4)GlcNAc(b1-4)GlcNAc
# In short: as §1
# [11] = molecular target: Fuc(a1-2)[GalNAc(a1-3)]Gal(b1-4)[Fuc(a1-3)]GlcNAc(b1-3)GalNAc
# In short: as §1
# [12] = molecular target: Fuc(a1-3)GlcNAc
# In short: as §1
# [13] = molecular target: Fuc(a1-3)[Gal(b1-4)]GlcNAc(b1-4)Gal(b1-4)[Fuc(a1-3)]GlcNAc
# In short: as §1
# [14] = molecular target: Fuc(a1-3)[Gal(b1-4)]GlcNAc(b1-6)[Gal(b1-3)GlcNAc(b1-3)]Gal(b1-4)Glc
# In short: as §1
# [15] = molecular target: Gal(a1-4)Gal(b1-4)GlcNAc
# In short: as §1
# [16] = molecular target: Gal(b1-3)Gal(b1-4)GlcNAc(b1-2)Man(a1-3)[Gal(b1-3)Gal(b1-4)GlcNAc(b1-2)Man(a1-6)]Man(b1-4)GlcNAc(b1-4)GlcNAc
# In short: as §1
# [17] = molecular target: Gal(b1-3)GlcNAc(b1-3)Gal(b1-4)GlcNAc(b1-2)Man(a1-3)[Gal(b1-3)GlcNAc(b1-3)Gal(b1-4)GlcNAc(b1-2)Man(a1-6)]Man(b1-4)GlcNAc(b1-4)GlcNAc
# In short: as §1
# [18] = molecular target: Gal(b1-3)[Fuc(a1-4)]GlcNAc(b1-6)GalNAc
# In short: as §1
# [19] = molecular target: Gal(b1-3)[Neu5Ac(a2-6)]GalNAc
# In short: as §1
# [20] = molecular target: Gal(b1-4)GlcNAc(b1-2)Man(a1-3)[Gal(b1-4)GlcNAc(b1-2)Man(a1-6)]Man(b1-4)GlcNAc(b1-4)GlcNAc
# In short: as §1
# [21] = molecular target: Gal(b1-4)GlcNAc(b1-2)Man(a1-3)[Gal(b1-4)GlcNAc(b1-2)Man(a1-6)][Gal(b1-4)GlcNAc(b1-4)]Man(b1-4)GlcNAc(b1-4)[Fuc(a1-6)]GlcNAc
# In short: as §1
# [22] = molecular target: Gal(b1-4)GlcNAc(b1-2)Man(a1-6)[Man(a1-3)]Man(b1-4)GlcNAc(b1-4)GlcNAc
# In short: as §1
# [23] = molecular target: Gal(b1-4)GlcNAc(b1-2)[Gal(b1-4)GlcNAc(b1-4)]Man(a1-3)[Gal(b1-4)GlcNAc(b1-2)[Gal(b1-4)GlcNAc(b1-6)]Man(a1-6)]Man(b1-4)GlcNAc(b1-4)GlcNAc
# In short: as §1
# [24] = molecular target: Gal(b1-4)GlcNAc(b1-2)[Gal(b1-4)GlcNAc(b1-6)]Man(a1-6)[GlcNAc(b1-4)][Gal(b1-4)GlcNAc(b1-2)Man(a1-3)]Man(b1-4)GlcNAc(b1-4)GlcNAc
# In short: as §1
# [25] = molecular target: Gal(b1-4)GlcNAc(b1-3)Gal(b1-4)GlcNAc(b1-3)Gal(b1-4)GlcNAc(b1-3)Gal(b1-4)GlcNAc(b1-2)[Gal(b1-4)GlcNAc(b1-3)Gal(b1-4)GlcNAc(b1-3)Gal(b1-4)GlcNAc(b1-3)Gal(b1-4)GlcNAc(b1-6)]Man(a1-6)[Gal(b1-4)GlcNAc(b1-3)Gal(b1-4)GlcNAc(b1-3)Gal(b1-4)GlcNAc(b1-3)Gal(b1-4)GlcNAc(b1-2)Man(a1-3)]Man(b1-4)GlcNAc(b1-4)[Fuc(a1-6)]GlcNAc
# In short: as §1
# [26] = molecular target: Gal(b1-4)GlcNAc(b1-3)Gal(b1-4)GlcNAc(b1-3)Gal(b1-4)GlcNAc(b1-3)Gal(b1-4)GlcNAc(b1-3)Gal(b1-4)GlcNAc(b1-2)Man(a1-3)[Gal(b1-4)GlcNAc(b1-3)Gal(b1-4)GlcNAc(b1-3)Gal(b1-4)GlcNAc(b1-3)Gal(b1-4)GlcNAc(b1-3)Gal(b1-4)GlcNAc(b1-2)Man(a1-6)]Man(b1-4)GlcNAc(b1-4)GlcNAc
# In short: as §1
# [27] = molecular target: Gal(b1-4)GlcNAc(b1-3)Gal(b1-4)GlcNAc(b1-3)Gal(b1-4)GlcNAc(b1-3)Gal(b1-4)GlcNAc(b1-3)Gal(b1-4)GlcNAc(b1-2)Man(a1-3)[Gal(b1-4)GlcNAc(b1-3)Gal(b1-4)GlcNAc(b1-3)Gal(b1-4)GlcNAc(b1-3)Gal(b1-4)GlcNAc(b1-3)Gal(b1-4)GlcNAc(b1-2)Man(a1-6)]Man(b1-4)GlcNAc(b1-4)[Fuc(a1-6)]GlcNAc
# In short: as §1
binder,measurement,setting,value
"Gal 9 (Homo sapiens), O00182 (protein) MAFSGSQAPYLSPAVPFSGTIQGGLQDGLQITVNGTVLSSSGTRFAVNFQTGFSGNDIAFHFNPRFEDGGYVVCNTRQNGSWGPEERKTHMPFQKGMPFDLCFLVQSSDFKVMVNGILFVQYFHRVPFHRVDTISVNGSVQLSYISFQNPRTVPVQPAFSTVPFSQPVCFPPRPRGRRQKPPGVWPANPAPITQTVIHTVQSAPGQMFSTPAIPPMMYPHPAYPMPFITTILGGLYPSKSILLSGTVLPSAQRFHINLCSGNHIAFHLNPRFDENAVVRNTQIDNSWGSEERSLPRKMPFVRGQSFSVWILCEAHCLKVAVDGQHLFEYYHRLRNLPTINRLEVGGDIQLTHVQT",glycan array binding signal (z-score),[1],-0.317
same,glycan array binding signal (z-score),[2],-0.3
same,glycan array binding signal (z-score),[3],-0.322
same,glycan array binding signal (z-score),[4],0.06
same,glycan array binding signal (z-score),[5],-0.307
same,glycan array binding signal (z-score),[6],-0.233
same,glycan array binding signal (z-score),[7],0.9
same,glycan array binding signal (z-score),[8],-0.307
same,glycan array binding signal (z-score),[9],0.055
same,glycan array binding signal (z-score),[10],4.39
same,glycan array binding signal (z-score),[11],-0.288
same,glycan array binding signal (z-score),[12],-0.32
same,glycan array binding signal (z-score),[13],-0.303
same,glycan array binding signal (z-score),[14],-0.236
same,glycan array binding signal (z-score),[15],-0.299
same,glycan array binding signal (z-score),[16],6
same,glycan array binding signal (z-score),[17],4.53
same,glycan array binding signal (z-score),[18],-0.282
same,glycan array binding signal (z-score),[19],-0.315
same,glycan array binding signal (z-score),[20],2.94
same,glycan array binding signal (z-score),[21],-0.269
same,glycan array binding signal (z-score),[22],0.09
same,glycan array binding signal (z-score),[23],4.71
same,glycan array binding signal (z-score),[24],3.87
same,glycan array binding signal (z-score),[25],9.56
same,glycan array binding signal (z-score),[26],4.95
same,glycan array binding signal (z-score),[27],4.2

# From the supplement of paper PMC8728848
